Assay outcomes from PubChem BioAssay.
An excerpt weighted towards active compounds, which were near 21% of everything screened.
Pf growth 48h – P. falciparum growth inhibition at 48 hours (one generation). P. falciparum luciferase growth in erythrocytes, 48 h. Potency, µM (titrated, usually from 28.7 µM), without a hit: at the highest dose activity change, negative = inhibition, actives largely listed as inhibitors. hit rate 5.9% among 310,000; further: potency means the concentration at half of the fitted maximal effect; on the % scale 0 is the no-effect control and ±100 the full control effect
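First compound was added to culture medium, then infected red cells at 0.1% parasitemia and 2% hematocrit (final). After incubation at 37 C under 5% CO2, luciferase detection reagent was dispensed and light output recorded.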
Pf growth 96h – P. falciparum growth inhibition at 96 hour, primary screen for plastid delayed-death inhibitors | P. falciparum luciferase reporter growth, 96 h | Potency, µM (highest dose often 28.7 µM), inactives show top-dose activity change, negative = inhibition, usual class: inhibitors | hit rate 6.9% among 320,000; further: potency means the concentration at half of the fitted maximal effect; on the % scale 0 is the no-effect control and ±100 the full control effect
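P. falciparum expressing integrated firefly luciferase grown in erythrocytes (2% hematocrit, 0.05% parasitemia final) with compounds for 96 hours at 37 C, 5% CO2. Growth inhibition read as loss of luminescence after adding luciferase detection reagent.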
CHX counter – counter-screen hit for Shiga toxin inhibitors, cycloheximide; hit rate 12% among 300,000; max response, %; cell reporter, cycloheximide protein synthesis inhibition counterscreen; AID 2314; in the data active means max response mostly above about 13%, no sharp cut-off; inactive means mostly below about 14%; further: read at 38.3 µM for the half of the compounds with a filed dose; 0% is about no effect
Shiga toxin inh – blocks Shiga toxin action in Vero cells; AID 2315; hit rate 9.2% among 290,000; Vero cells, Shiga toxin protein synthesis inhibition reporter; inhibition, % at 38.7 µM; in the data active means inhibition mostly above about 28%, no sharp cut-off; inactive means mostly below about 43%; further: 0% is about no effect
* hit, by the source's call; ? = inconclusive; nt = no result shown. Unless noted, the call rests on the fitted dose curve; in most records, active means well fitted inhibition curve with a large enough effect; inconclusive means small, poorly fitted or top-dose-only effect, or another doubt; inactive means no such curve, though single readings can be large or run the other way.

SMILES	Pf growth 48h	Pf growth 96h	CHX counter	Shiga toxin inh
CCOC(=O)c1cn(Cc2cccc(Cl)c2)c2cc(C)nn2c1=O	-14.4%	?	10.8	-5.6
COc1ccc2nc(NC(=O)CSc3cn[nH]n3)sc2c1	99.4%	42.6%	43.1*	66.0*
Cc1nn(-c2ccccc2)c(C)c1C=O	1.2%	9.0%	1.2	5.1
Cn1c(NC(=O)C[n+]2cc(-c3ccccc3)n3c2CCC3)cc(=O)n(C)c1=O	2.62µM*	0.828µM*	-3.5	-1.5
COc1ccc(C(=O)N2CCN(C)C(=O)[C@@H]2C)cc1OC1CCN(C(C)C)CC1	6.1%	63.4%	-1.2	-35.7
Fc1ccc(Oc2nccc(-c3ccc(Cl)cc3)n2)cc1	-8.8%	?	26.1*	35.8*
O=C(CCCOc1ccccc1)N1CCN(S(=O)(=O)c2cccs2)CC1	nt	-22.9%	8.2	41.9
O=C(O)CCCN=Cc1c(O)c2ccccc2oc1=O	4.9%	10.4µM*	-1.2	-9.4
Oc1ccc(Nc2nc(-c3ccc(Cl)cc3)nc3ccccc23)cc1	nt	nt	-3.4	1.7
CCN(CC1CCCO1)C(=O)c1cc(COc2ccccc2SC)on1 (stereo not given)	?	34.9%	55.0*	82.1*
Cc1ccc(NC(=O)CN2CCCCCC2)c(Br)c1	95.7%	12.5%	35.7*	81.2*
CC(C)CC(=O)NC(NC(=S)Nc1ccccc1)C(Cl)(Cl)Cl (stereo not given)	13.1µM*	2.6%	1.0	-3.6
COc1ccc(NC(=O)COc2cccc(-n3cnnn3)c2)cc1	29.2%	10.4µM*	-4.0	-9.1
CCOc1ccc(C(=O)COC(=O)Cn2cnc3c2c(=O)n(C)c(=O)n3C)cc1	-16.1%	-23.2%	nt	nt
COc1ccccc1CNC(=O)c1oc2ccccc2c1C	?	?	-3.3	-30.6
COc1ccccc1/C=C/C(=O)NC(=S)Nc1ccccn1	35.5%	?	45.5*	105.3*
CCOC(=O)CNC(=O)C1COc2ccccc2O1 (stereo not given)	7.7%	30.8%	0.2	8.4
COc1cc(OC)c2c(=O)cc(-c3ccccc3)oc2c1	132.5%	174.2%	38.4*	109.5*
CC(C)Nc1nc(Cl)nc(NC2CCCCC2)n1	-5.5%	?	10.0	13.9
CSc1nnc(N2C(=O)C(O)=C(C(=O)c3ccco3)C2c2ccc(F)cc2)s1 (stereo not given)	11.2%	-20.2%	28.2*	20.7
COc1ccc(C(=O)Nc2ccc(NC(=O)c3ccco3)cc2)cc1	-11.3%	12.3%	-6.3	29.2
Cc1nc2ccc(NC(=S)NCc3ccccc3)cc2nc1C	46.7%	-3.6%	26.7*	34.8
Cc1cc(C)nc(SCCn2c(N(C)Cc3ccccc3)nc3c2c(=O)n(C)c(=O)n3C)n1	7.38µM*	?	-2.7	-1.4
CN1C(=O)C2(Oc3ccccc3C3CC(c4ccccc4)=NN32)c2ccccc21 (stereo not given)	34.7%	38.2%	27.6*	77.8*
CSc1nc2nccc(-c3ccc(-c4ccccc4)cc3)n2n1	nt	10.4µM*	5.6	2.6
SMILES	Pf growth 48h	Pf growth 96h	CHX counter	Shiga toxin inh
CCOc1ccc(N(CC(=O)NC2CCCCC2C)S(=O)(=O)c2c(C)noc2C)cc1 (stereo not given)	?	?	13.9*	15.7
Cc1cc(C)c2cc(CN(CCCO)S(=O)(=O)c3ccccc3F)c(=O)[nH]c2c1	4.3%	20.5%	-3.6	-8.7
O=[N+]([O-])c1ccc(Cl)c(NC2=NCCCCC2)c1	?	9.28µM*	-3.9	6.5
CCCOc1cccc(C(=O)Nc2ccc(Br)cc2F)c1	97.7%	-8.7%	41.6*	67.7*
CC(=O)Nc1ccc(-c2cc3ccccc3o2)cc1	324.3%	nt	43.4*	104.8*
Cc1ccc(NC(=O)c2cccc(S(C)(=O)=O)c2)cc1	84.7%	338.2%	32.6*	97.3*
Cc1c(Cl)cccc1NC(CC(=O)c1ccccc1)C(=O)OCC(=O)c1cccs1 (stereo not given)	2.0%	-70.4%	23.3*	80.8*
NC(=O)Nc1ccc(Nc2ccccc2)cc1	0.3%	-11.8%	7.0	25.5
O=S(=O)(/N=C(/Nc1cccc2ccccc12)c1ccccc1)c1ccccc1	?	155.2%	-2.7	12.3
Cc1cccc(C)c1OCc1nnc(SCC(=O)Nc2ccc(N3CCOCC3)cc2)o1	-1.6%	-11.8%	-5.6	-22.0
O=C(CSc1ccc(-c2ccccn2)nn1)N1CCc2ccccc21	4.0%	22.5%	19.1	42.0*
CN[C@@H]1[C@H](O[C@@H]2O[C@H](C)[C@@](O)(CO)[C@H]2O[C@H]2[C@H](O)[C@H](O)[C@H](N=C(N)N)[C@@H](O)[C@@H]2N=C(N)N)O[C@@H](CO)[C@H](O)[C@H]1O	nt	nt	13.3	-16.9
Cc1cc(Cl)ccc1OCC(=O)N1CCN(c2ncccn2)CC1	?	-20.3%	-0.7	4.6
COc1cc2ncnc(NCc3ccc(F)cc3)c2cc1OC	nt	10.4µM*	-5.8	-3.7
CCCc1cc(=O)[nH]c2nnc(SCC(=O)NC3CCCCC3)n12	2.3%	-10.2%	nt	nt
COC(=O)c1ccc(N2C(=O)C3CC=CC(C)C3C2=O)cc1 (stereo not given)	-7.5%	1.8%	8.9	2.0
O=C(COc1ccccc1)N1CCN(c2ccccc2)CC1	-8.4%	35.5%	-0.7	4.6
O=C(c1cccc(NS(=O)(=O)c2cccc(C(F)(F)F)c2)c1)N1CCOCC1	31.7%	?	-1.1	-7.6
O=C(CCCOc1ccc(Cl)cc1)N1CCCCCC1	44.9%	66.1%	39.0*	77.4*
COc1ccc2ncc(OC(C)=O)cc2c1	26.8%	19.0%	14.0*	23.1
O=C(CCN1C(=O)/C(=C/c2ccccc2)SC1=S)NCCc1ccc(O)cc1	-1.5%	11.7µM*	-8.4	-6.1
Cc1nn(Cc2ccccc2)c(C)c1CNC(=O)CN=C1NS(=O)(=O)c2ccccc21	?	-2.6%	nt	nt
CC(C)CCN1CCN(Cc2cccc3cccnc23)CC1CCO (stereo not given)	-0.5%	?	-1.4	-6.5
CCN1C(=O)c2ccc(C(=O)Nc3cccc(C(=O)O)c3)cc2C1=O	nt	7.0%	19.8*	48.0*
CC(C)Sc1ccccc1C(=O)Nc1ccc2c(c1)n(C)c(=O)n2C	?	?	-3.0	-1.4
S=C(Nc1cc(Cl)cc(Cl)c1)N1CCN(c2ccccn2)CC1	16.3%	17.3%	6.3	-8.8
